Screening results from PubChem BioAssay.
MLL CXXC-DNA inh = blocks binding of human MLL CXXC domain to DNA. MLL-CXXC / FITC-HOXA9 DNA fluorescence polarization. 290,000 compounds, 0.037% hits. Potency, µM (series often up to 115 µM), inactives show top-dose activity change, negative = inhibition, usual class: inhibitors. AID 2662. Q03164; active = well fitted inhibition curve with a large enough effect in the polarisation, with a control signal flat, not every such curve was filed as active; inconclusive = small, poorly fitted or top-dose-only effect, or effect the other way, or a change in a side signal; inactive = no such curve, though single readings can be large or run the other way; the % refers to the polarisation; note: potency is the fitted concentration of half-maximal effect
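Steps: dispense CXXC domain solution (7 uM) → pin compounds or unlabeled HOX-A9 DNA control → 5 min ambient → add FLSN-HOX-A9 solution (50 nM) → spin → 30 min ambient → fluorescence polarization. Tris pH 7.5/NaCl/DTT/BSA buffer.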
Epigenetic reg = regulators of epigenetic silencing causing reporter derepression in mouse cells | murine LDR cells, GFP reporter derepression, 30 h | Potency, µM (series often up to 53.9 µM), for inactives: at the top dose GFP activation, hits mostly activators | 280,000 compounds, 0.2% hits | AID 1865; active = well fitted activation curve with a large enough effect; inconclusive = small, poorly fitted or top-dose-only effect; note: potency is the fitted concentration of half-maximal effect; % of control where 0% means no effect; nearly all actives have a fitted effect of over 60% in size
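Reporter derepression read as number of fluorescent GFP-positive objects, 20-120 um in size, counted by laser-scanning cytometer. Mouse LDR line with an epigenetically silenced CMV-GFP locus; compound incubation 30 h, 37 C.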
Menin MLL FP FL = inhibitors of human menin-MLL interaction, wild-type MLL peptide; FP activity change, % at 61.4 µM; 290,000 tested, under 10 active; Fluorescence polarization, fluorescein-MLL peptide displacement from menin; active = well fitted curve in the direction sought with a large enough effect in the polarisation, not every such curve was filed as active; inconclusive = small, poorly fitted or top-dose-only effect, or effect the other way, or a change in a side signal; inactive = no such curve, though single readings can be large or run the other way; the % refers to the polarisation; note: % of control where 0% means no effect
PINK1 modulator = changes PINK1 expression; PINK1 immunofluorescence, high-content cytometry, 24 h; Potency, µM (titrated, usually from 76.6 µM), for the others: at the highest dose activation (PINK1 increase), hits mostly activators; 410,000 compounds, 0.2% hits; active = well fitted activation curve with a large enough effect; inconclusive = small, poorly fitted or top-dose-only effect; cell line not stated here; note: potency is the fitted concentration of half-maximal effect; % of control where 0% means no effect; nearly all actives have a fitted effect of over 65% in size
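A stable cell line was treated with compounds at 5 concentrations for 24 hours, with CCCP as control. PINK1 levels and mitochondrial localization were measured by immunofluorescence with mitochondrial, cell and nuclear markers after fixation, read by laser-scanning cytometry.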
ClpP mod = qHTS Assay for Activators of ClpP; AID 651965, 2013; Potency, µM (series often up to 57.5 µM), inactives show at the top dose activity change, negative = active; 340,000 compounds, 1.9% hits; purified B. subtilis ClpP, FRET peptide cleavage, 20 min; ATP-dependent Clp protease proteolytic subunit (Bacillus subtilis (strain 168)), P80244; active = well fitted falling curve with a large enough effect; inconclusive = small, poorly fitted or top-dose-only effect; inactive = no such curve, though single readings can be large or run the other way; note: potency is the fitted concentration of half-maximal effect; the source files actives as falling curves though it sought activators and does not explain the sign; nearly all actives have a fitted effect of over 65% in size
Target sequence (P80244 whole entry, looked up): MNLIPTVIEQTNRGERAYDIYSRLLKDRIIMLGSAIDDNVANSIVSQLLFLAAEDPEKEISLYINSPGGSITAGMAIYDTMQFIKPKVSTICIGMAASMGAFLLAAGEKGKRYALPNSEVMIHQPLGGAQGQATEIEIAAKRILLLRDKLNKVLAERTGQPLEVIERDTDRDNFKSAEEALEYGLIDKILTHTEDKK
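Purified B. subtilis ClpP, 10 microg/mL final in Tris/HCl pH8 with KCl, BSA, glycerol and Tween-20, cleaved an Abz/nitrotyrosine-quenched decapeptide. Fluorescence (ex 320, em 430) was read at 0 and 20 min at room temperature. Delta was normalized to 5.8 microM ADEP and DMSO/no-enzyme controls.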
Menin-MLL TR inh = displaces Texas Red mutant MLL peptide from human menin. AID 1768. Menin + Texas Red MLL mutant peptide, fluorescence polarization. 270,000 compounds, 0.23% hits. Potency, µM (series often up to 61.6 µM), inactives show at the top dose FP activity change, negative = inhibition, hits mostly inhibitors. O00255; active = well fitted inhibition curve with a large enough effect in the polarisation, with a control signal flat, not every such curve was filed as active; inconclusive = small, poorly fitted or top-dose-only effect, or effect the other way, or a change in a side signal; inactive = no such curve, though single readings can be large or run the other way; the % refers to the polarisation; note: potency is the fitted concentration of half-maximal effect; % of control where 0% means no effect
The depositor's hits bear a star; ? = inconclusive; / = no result given; ! = not confirmed by another sample; [ ] = remark or other dose. Rows were chosen to be rich in hits. Some 1.9% of all compounds tested hit in one or more screens of this group.

SMILES	MLL CXXC-DNA inh	Epigenetic reg	Menin MLL FP FL	PINK1 modulator	ClpP mod	Menin-MLL TR inh
O=C(NCCc1nnc2n1CCN(Cc1ccc(F)c(F)c1)CC2)c1ccoc1	/	/	/	2%	/	/
Cc1ccc(N(Cc2ccccc2)C(=O)c2cc(S(=O)(=O)N3CCOCC3)ccc2N2CCCC2)cc1	/	/	/	-1%	-4%	/
Cc1ccc(C(=O)Nc2ccc(Br)cc2)cc1S(=O)(=O)Nc1ccccn1	7%	1%	-4	?	28µM*	-11%
COC(=O)c1c(OCc2ccccn2)cc(=O)n2c1CCN(Cc1ccc3nsnc3c1)CC2	/	/	/	2%	/	/
CCOc1cc(C(=O)Nc2cnccn2)cc(OCC)c1OCC	-2%	1%	0	14µM*	-5%	-2%
COc1cc2cc(C(c3nnnn3C3CCCC3)N3CCCCC3)c(=O)[nH]c2cc1OC (stereo unspecified)	9%	-1%	0	?	22µM*	-17%
Cc1ccccc1NC(=O)Cn1c(C)nc2ccc(N)cc2c1=O	1%	2%	1	0%	28µM*	1%
O=C(NC1CCCCCCC1)c1ccccc1O	-5%	0%	4	?	28µM*	-2%
Cc1ccc(CNC(=O)c2ccccc2NS(C)(=O)=O)cc1	8%	-5%	1	1%	28µM*	10%
COc1ccccc1CNC(=O)CS(=O)Cc1nc(-c2ccc(OC)c(OC)c2)oc1C (stereo unspecified)	-5%	-1%	5	-1%	32µM*!	-5%
CCNC(=O)Cc1c(OC)ccc2cc(Br)ccc12	-12%	-4%	0	0%	-3%	-12%
CCOc1cnc(-c2ccc(Cl)cc2)o1	5%	-1%	1	10%	?	0%
CC[N+](CC)(CC)c1ccc(/C=C/c2ccnc3ccccc23)cc1	/	/	/	/	1%	/
N=C1C(c2nc3ccccc3[nH]2)=C(O)CN1c1ccc(F)cc1	?	6%	3	10%	?	-2%
CC(=O)Oc1ccccc1/C=C/c1nc2ccccc2c(=O)o1	-6%	/	18	-1%	/	31%
COc1ccc(OC)c(C2C(C(=O)Nc3nc4ccccc4s3)=C(C)NC3=C2C(=O)CCC3)c1 (stereo unspecified)	21%	0%	2	14%	28µM*	10%
CC(=O)Nc1ccccc1-c1nc(CNC(=O)c2ccc(-n3cccn3)cc2)c(C)o1	/	/	/	1%	/	/
COc1ccc2[nH]c3c(Cl)ncnc3c2c1	15%	-1%	4	5%	0%	-24%
COc1ccccc1CNC(=O)Cn1c(-c2cccs2)cc2cc(F)ccc21	/	0%	/	7%	32µM*	/
Cc1cc(C(=O)Nc2ccccc2-c2nc(CNC(=O)c3cscn3)c(C)o2)c(C)o1	/	/	/	0%	/	/
N#Cc1ccc(NC(=O)Nc2cccc(C#N)c2)cc1	21%	1%	-1	32µM*	-2%	?
COc1cc(OC)cc(-c2cc3nc4c(c(N5CCN(c6ncccn6)CC5)n3n2)CCCC4)c1	34%	0%	0	/	35µM*	-4%
O=C(C[n+]1ccnc2ccccc21)c1ccc(Cl)cc1	/	/	/	/	-3%	/
CCCCCCc1cc2cc(C(=O)OCC)c(=O)oc2cc1O	1%	0%	3	?	-23%	/
N#Cc1nc(-c2ccco2)oc1NCc1ccco1	6%	-14%	7	1%[38.3 µM]	3.2µM*	3%
SMILES	MLL CXXC-DNA inh	Epigenetic reg	Menin MLL FP FL	PINK1 modulator	ClpP mod	Menin-MLL TR inh
CCCN(CC(=O)Nc1ccccc1C)C(=O)c1ccc(N2CCCCC2)c([N+](=O)[O-])c1	/	/	/	3%	1%	/
CCCc1cc(N2CCCC2)n2nc(C)c(-c3ccccc3)c2n1	1%	-2%	1	6%	32µM*	-4%
Cc1ncc2c(c1CNC(=O)c1ccc3c(c1)OCO3)CCN(C(=O)c1scc3c1CCCC3)C2	/	/	/	-1%	/	/
O=C(CN(c1ccc(Br)cc1)S(=O)(=O)c1ccc(Cl)c([N+](=O)[O-])c1)NCCc1ccccc1	-2%	-3%	-1	0%	25µM*	21%
CC1=CC(c2ccc(Cl)cc2)n2nc(N3C(=O)CCC3=O)nc2N1 (stereo unspecified)	6%	-1%	0	-2%	10µM*	-22%
Cc1c(C(=O)NC2CCS(=O)(=O)C2)oc2ccccc12 (stereo unspecified)	-6%	/	-11	4%	1%	-34%
O=S(=O)(NCc1ccc2c(c1)OCO2)c1cccc(F)c1	-30%	/	-8	1%	28µM*	-24%
CC1(C(=O)N(CC(=O)NC2CCCC2)Cc2ccccc2)CC(=O)N=C2C=CC=CN21 (stereo unspecified)	1%	/	4	-1%	/	9%
COc1ccccc1-c1cc(C2CC2)nc(N)c1C#N	0%	-1%	2	2%[38.3 µM]	28µM*	-21%
Cc1ccc(NC(=O)c2sc(Cl)nc2-c2ccccc2)cc1	-1%	1%	0	3%	-3%	2%
Cc1ccc(S(=O)(=O)N2[C@@H](c3ccc4c(c3)OCO4)C(C(=O)O)=C[C@H]2CC2CCCC2)cc1	/	/	/	-1%	-3%	/
CCCCNc1nc(CC)c2c(c1C#N)CCCC2	-8%	0%	-3	3%	28µM*	-9%
COc1ccccc1C(=O)N[C@@H]1c2ccccc2C2(CCN(Cc3c(O)cccc3OC)CC2)[C@H]1O	/	/	/	0%	/	/
COCC(=O)Nc1cc(C(=O)N2CCSCC2)cc2nc(-c3ccccc3)n(C)c12	/	/	/	1%	/	/
Cc1ccc(N(CC(=O)NC2CCCC2)C(=O)CCC(=O)Nc2ccccn2)cc1	0%	/	6	0%	/	?
COc1ccc(-c2nnc(NC(=O)CSc3ccc(C)cc3)s2)cc1OC	10%	-1%	0	11%	-15%	4%
COc1ccc(O)c(/C=N/NC(=O)CCC(=O)Nc2cccc(C)c2)c1	6%	/	1	1%	/	24%
O=C1C[C@H]2C=CCc3cccc(c32)CN1Cc1ccc(Cl)cc1	/	/	/	/	-6%	/
Cc1ccc(S(=O)(=O)Nc2ccccc2C(=O)Nc2ccc(S(=O)(=O)Nc3nccc(C)n3)cc2)cc1	3%	-3%	9	-1%	13µM*	12%
C=CC(=O)O	-1%	/	2	/	/	-1%
Clc1ccc(-c2nn3c(-c4cc(-c5ccccc5)n[nH]4)nnc3s2)cc1	/	/	/	0%	-15%	/
Cc1cnc(SCC2CCCO2)nc1C1CCCN(C(=O)C2=NNC(=O)CC2)C1 (stereo unspecified)	/	/	/	0%	/	/
CN(C)c1ccc(/C=C/c2nc3ccccc3s2)cc1	22%	?	?	45µM*	-1%	13%
